A selection: hits, their analogues and other compounds. The true share with any hit is near 19%.
ELG1 DNA repair: blocks ELG1-dependent DNA repair in HEK293T cells; Potency, µM (highest dose often 46.1 µM), for the others: at the top dose activity change, negative = inhibition, hits mostly inhibitors; AID 504467; HEK293T ELG1-luciferase reporter, luminescence, 16 h; DNA damage induced by 5-fluorouridine; actives 2.3% (n = 330,000); further: potency means the concentration at half of the fitted maximal effect; nearly all actives have a fitted effect of over 55% in size
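Reporter activity after DNA damage by 5-fluorouridine is monitored. Compound-treated cells incubate 16 hr at 37 °C, then ONE-Glo is added for 30 min before luminescence reading.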
TDP1 cell CPT: DT40-hTDP1 cell growth loss with CPT; chicken DT40 Tdp1-/-;hTDP1 cells + 20 nM CPT, ATP luminescence, 48 h; Potency, µM (series often up to 46.2 µM), for the others: top-dose activity change, negative = growth inhibition, actives largely listed as inhibitors; actives 12% (n = 420,000); further: potency means the concentration at half of the fitted maximal effect; nearly all actives have a fitted effect of over 55% in size
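Cell growth measured by CellTiter-Glo luminescence after a minimum 48 h, 37 C compound exposure with 20 nM CPT in Tdp1-knockout DT40 cells stably expressing hTDP1, seeded 400/well; qHTS titration format.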
DT40 TDP1 no CPT: qHTS for Inhibitors of human tyrosyl-DNA phosphodiesterase 1 (TDP1): qHTS in cells in absence of CPT. actives 15% (n = 420,000). Potency, µM (doses to about 46.2 µM), without a hit: at the highest dose activity change, negative = growth inhibition, most hits filed as inhibitors. DT40 Tdp1-/- hTDP1 cells, no CPT, ATP luminescence, 48 h; further: potency means the concentration at half of the fitted maximal effect; nearly all actives have a fitted effect of over 55% in size
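Cells were dispensed at 400 per well, compounds added by pin tool, plates incubated ≥48 hr at 37 °C, then CellTiter-Glo added for 30 min at room temperature before luminescence reading. Line: DT40 Tdp1-/- complemented with hTDP1; camptothecin omitted.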
IL1B secr inh: blocks inflammasome-driven IL-1 beta release; THP-1 LPS/ATP IL-1B secretion, AlphaLISA, 16 h; active compounds read low; activity change, % at 57.5 µM; actives 4.7% (n = 360,000); in the data active means activity change below about -50%; inconclusive means mostly about -30% to -49%
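THP-1 cells pretreated 1 hr with compounds (up to 57.5 uM final), then stimulated with LPS (250 ng/mL final) plus ATP (1.25 mM final); secreted IL-1B measured by AlphaLISA after 16 hr, decreased signal indicating inhibition.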
HT1080 IDH1KD tx: HT-1080 IDH1 knockdown cell toxicity (counter line); AID 686971; Potency, µM (titrated, usually from 46.1 µM), for inactives: at the top dose activity, negative = toxicity, most hits filed as cytotoxic; HT-1080 IDH1 knockdown viability, ATP luminescence, 48 h; actives 2% (n = 360,000);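 further: potency means the concentration at half of the fitted maximal effect; 0% = DMSO wells and -100% = cell-free medium wells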
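IDH1KD HT-1080 cells, 750/well, RPMI + 5% FBS; compound pinned after 2 h settling; 48 h, 37 °C; CellTiter-Glo luminescence; % activity normalised to DMSO and no-cell wells; curves fitted, classed by r2 and efficacy.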
HT1080NT lethal: kills 2HG-producing HT-1080-NT fibrosarcoma cells; HT-1080-NT fibrosarcoma viability, CellTiter-Glo ATP luminescence, 48 h; Potency, µM (series often up to 46.1 µM), without a hit: at the highest dose activity, negative = less viability, usual class: cytotoxic; actives 1.6% (n = 360,000);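 further: NT is the 2HG producing partner of a matched IDH1 knockdown line; potency means the concentration at half of the fitted maximal effect; 0% = DMSO-treated cells and -100% = media-only wells without cells; nearly all actives have a fitted effect of over 55% in size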
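750 cells/well, RPMI + 5% FBS; 2 h settle, compound pin-transfer, 48 h at 37 degrees C. CellTiter-Glo 10 min RT, luminescence. Normalized to DMSO and media-only wells.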
The depositor's hits bear a star; ? = inconclusive; / = no result given. Unless noted, the call rests on the fitted dose curve; in most records, active means well fitted curve in the direction sought with a large enough effect; inconclusive means small, poorly fitted or top-dose-only effect, or another doubt; inactive means no such curve, though single readings can be large; an effect the other way counts as inactive or inconclusive. Unless noted, on the % scale 0 is the no-effect control and ±100 the full control effect.

SMILES | ELG1 DNA repair | TDP1 cell CPT | DT40 TDP1 no CPT | IL1B secr inh | HT1080 IDH1KD tx | HT1080NT lethal
O=C(C1COc2ccccc2O1)N1CCN(c2nc3ccc(F)cc3s2)CC1 (stereo unspecified) | / | ? | 21µM* | / | / | /
CCn1cc2c(n1)-c1c(oc(C(=O)Nc3cccc(C)c3C)c1C)CC2 | / | ? | 15µM* | / | / | /
O=C(Nc1cc(S(=O)(=O)N2CCOCC2)ccc1Cl)C(=O)c1c(-c2ccccc2)cc2ccccn12 | ? | 21µM* | 23µM* | -25 | -3% | 6%
CCC(C(=O)OCC(=O)Nc1ccc(C)c(S(=O)(=O)N2CCOCC2)c1)c1ccccc1 (stereo unspecified) | -19% | 12µM* | ? | -1 | 0% | -5%
CCC(C(=O)NC1CCCC1)N(Cc1cccs1)C(=O)Cn1nnc(-c2ccc(OC)c(OC)c2)n1 (stereo unspecified) | 18µM* | -22% | ? | ? | -24% | -23%
CCOC(=O)C1(Cc2cccc(OC)c2)CCN(Cc2cccc(OCC)c2O)CC1 | ? | 23µM* | 16µM* | -90* | -13% | ?
CCC1(CC(C)C)SC(N)=NC1=O (stereo unspecified) | / | 3% | -5% | 10 | 11% | 17%
COC(=O)[C@]1(Cc2ccccc2)N[C@H](CN(C)C(=O)Nc2ccc(C(F)(F)F)cc2)[C@@H]2C(=O)N(C)C(=O)[C@@H]21 | -1% | 12µM* | ? | 14 | -9% | -3%
Cc1ccc(NC(=O)CSc2nnc(-c3ccc([N+](=O)[O-])cc3)o2)c(C)c1 | / | -20% | -20% | / | / | /
CCNC(=O)C1(C)CCCN(C(=O)c2ccc3sccc3c2)C1 (stereo unspecified) | / | -12% | 2% | 55 | 10% | 12%
CCCN1C(=O)C(Cc2nc3ccccc3c(=O)n2-c2ccccc2)c2ccccc21 (stereo unspecified) | -20% | -25% | ? | 0 | -5% | -3%
CC1CC(C)CN(S(=O)(=O)c2ccc(NC(=O)[C@@H]3CCCN3C(=O)c3cccs3)cc2)C1 (stereo partly specified) | 8% | ? | ? | 9 | -23% | -5%
COC(=O)c1ccc(S(=O)(=O)c2ccc([N+](=O)[O-])cc2)cc1 | -8% | ? | -28% | -4 | 1% | 13%
CCOC(=O)CC(NC(=O)CCc1c(C)nc2nc(C)nn2c1C)c1ccc(OC(C)C)cc1 (stereo unspecified) | 9% | -10% | -1% | 48 | 1% | 6%
CN(C)c1ccc(CNc2nc(-c3ccco3)nn2C(=O)c2cccc([N+](=O)[O-])c2)cc1 | / | -17% | -21% | / | / | /
CCCCn1nc(C(=O)Nc2nc3c(s2)CCCC3)c2ccccc2c1=O | 15µM* | ? | ? | 1 | 0% | 9%
CCN(CC)c1ccc2cc(-c3nc(-c4ccc(Cl)cc4Cl)cs3)c(=O)oc2c1 | / | 2% | 1% | / | / | /
CCCOc1ccc(C(=O)CCCC(=O)c2ccc(OCCC)cc2)cc1 | 0% | -23% | -5% | 5 | 8% | 7%
COc1ccc(NC(=O)Cn2ncc(Cl)c(Cl)c2=O)cc1S(=O)(=O)N1CCOCC1 | ? | 12µM* | 10µM* | -54* | 21µM* | -21%
C=C(C)c1nc(Oc2ccccc2)nc(Oc2ccccc2)n1 | / | 7.3µM* | 6.5µM* | -100* | ? | ?
COc1ccc(C(=O)NNC(=O)CSc2nc(C(C)C)nc3ccccc23)cc1 | -3% | -4% | -24% | -93* | -9% | -24%
CCCN(Cc1nnc(-c2ccccc2Cl)o1)C(=O)c1cc2ccccc2o1 | ? | ? | ? | -9 | -12% | -22%
Cc1cccc(N2CCN(Cc3nnc(-c4ccccc4C)o3)CC2C)c1 (stereo unspecified) | / | 13µM* | ? | / | / | /
CCCc1c(OCCCOc2ccc(OCC(=O)O)cc2)ccc(CC=O)c1O | / | 8% | -4% | / | / | /
COc1cccc(C(=O)Nc2c(C(=O)c3ccc(F)cc3)oc3ccccc23)c1 | / | -14% | -6% | / | / | /
SMILES | ELG1 DNA repair | TDP1 cell CPT | DT40 TDP1 no CPT | IL1B secr inh | HT1080 IDH1KD tx | HT1080NT lethal
Cc1ccccc1N1CCN(C(=O)C2CCCCC2)CC1 | 7% | 1% | ? | -12 | -3% | -4%
O=C(c1noc2c1CCCCC2)N1CCN(C(c2ccccc2)c2ccccc2)CC1 | / | 13µM* | 21µM* | 0 | 9% | 4%
COC(=O)c1ccsc1NC(=O)CSc1nnnn1-c1ccccc1SC | ? | 11µM* | ? | -2 | -2% | -1%
CCN(CC(=O)Nc1cccc(F)c1)CC(=O)Nc1ccccc1OC | -5% | -3% | -1% | 7 | 6% | 1%
COc1ccc2c(c1)c1c(c(=O)n(-c3ccccc3)c(=O)n1CC(=O)Nc1ccc(F)cc1)n2C | / | -2% | -6% | / | / | /
COc1ccc(CCNC(=O)Cc2c(C)c3c(cc(C)c4c(C)c(C)oc43)oc2=O)cc1 | / | -4% | 3% | / | / | /
CC(=O)O[C@H]1CC[C@@]2(C)[C@@H](CC[C@H]3[C@@H]4CC[C@H](C(C)O)[C@@]4(C)CC(=O)[C@@H]32)C1 (stereo partly specified) | 2% | -30% | ? | -12 | 18% | 13%
CCOC(=O)C1CCCN(C(=O)c2ccc3c(c2)C(C)(C)CCC3(C)C)CC1 (stereo unspecified) | / | 8.2µM* | 6.5µM* | 30 | ? | ?
COc1ccc(NC(=O)Nc2ccc(C(=O)N3CCOCC3)cc2)cc1 | -12% | -3% | -6% | 7 | 5% | 7%
CC(=O)c1ccc(OC(C)C)c(Cc2c(O)nc(N)[nH]c2=O)c1 | 18% | -27% | -19% | 9 | -1% | 2%
COC(=O)c1cnc(Nc2nc(CN)cs2)nc1C(F)(F)F | / | -16% | ? | -10 | 17% | 21%
COc1cc(Cl)c(C)cc1NC(=O)CCc1c(C)nc2cc(-c3cccc(F)c3)nn2c1C | / | 2% | 6% | / | / | /
C=CCOc1ccc(C(=O)c2ccccc2)c(OCC(=O)NC2(C#N)CCCC2)c1 | ? | ? | ? | -60* | -18% | ?
Cc1sc2nc(C3CC3)nc(N3CCN(S(=O)(=O)c4ccc(F)cc4)CC3)c2c1C | ? | ? | 11µM* | -22 | ? | 5%
COc1cccc(NC(=S)N2CCC(NC(=O)c3ccco3)CC2)c1 | 3% | 11% | -17% | 15 | 6% | 14%
O=C(Nc1ccccc1)[C@@H]1CC=C[C@@H]2CCN(C3CC3)C(=O)[C@@H]21 | / | -23% | -6% | / | / | /
CN(c1ccccc1)S(=O)(=O)c1cc(C(=O)N2CCN(c3ccccn3)CC2)ccc1Cl | 15µM* | 9.2µM* | 7.3µM* | ? | -10% | -1%
